Measurements reported in PubChem BioAssay (NCI).
About 79,000 compounds went through this panel and 15% of them were active in at least one assay; those are over-represented in the sample as a whole. Active and inactive are the calls of the source. Cut-off read from the data, not from the text of the source: active = growth inhibition above about 70%; inactive = the rest.

Columns and labels:
[1] = NCI Yeast Anticancer Drug Screen. Data for the rad50 strain (AID 155);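 note: 0% = growth of vehicle-only cultures of the same strain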; conditions: S. cerevisiae rad50 strain growth inhibition, stronger effect = higher value
How it was run: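 Yeast carrying a defined DNA repair defect were exposed to test compounds, and growth was compared with vehicle-treated controls to give percent inhibition.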

[2] = NCI Yeast Anticancer Drug Screen. Data for the mec2-1 strain (AID 157); conditions: S. cerevisiae mec2-1 strain, stronger effect = higher value
How it was run: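 Readout is yeast growth inhibition, normalised to vehicle-treated controls, in the mec2-1 strain exposed to compound.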

[3] = NCI Yeast Anticancer Drug Screen. Data for the sgs1 mgt1 strain (AID 161);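 note: 0% = growth of cultures given vehicle only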; conditions: S. cerevisiae sgs1 mgt1 strain, stronger effect = higher value
How it was run: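 Compounds are added to genetically altered yeast, and growth is compared with cultures given vehicle alone to give percent inhibition.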

[4] = NCI Yeast Anticancer Drug Screen. Data for the cln2 rad14 strain (AID 165);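 note: 0% = growth equal to vehicle treated cultures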; conditions: S. cerevisiae cln2 rad14 strain, stronger effect = higher value
How it was run: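 Relative to vehicle controls, growth inhibition of compound-treated cln2 rad14 yeast was recorded.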

[5] = NCI Yeast Anticancer Drug Screen. Data for the bub3 strain (AID 167); conditions: S. cerevisiae bub3 mutant strain, stronger effect = higher value
How it was run: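 Compounds were applied to a genetically altered yeast strain carrying a cell-cycle control defect. Growth inhibition was scored against vehicle-treated controls.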

[6] = NCI Yeast Anticancer Drug Screen. Data for the mlh1 rad18 strain (AID 175); conditions: S. cerevisiae mlh1 rad18 strain growth inhibition, stronger effect = higher value
How it was run: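 Test agents were incubated with a yeast strain of defined genotype (DNA damage repair defect). Inhibition of growth was derived by comparison with vehicle-exposed cultures.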

[7] = at 5.0 µM (retest, dose inferred, filed as 0.5)
[8] = at 50.0 µM (retest, dose inferred, filed as 5.0)

Measured: growth inhibition

CCCCCCCCCCCCCC/C(=C/OCC[N+](C)(C)C)OC(C)=O (tested in a mixture with another compound)
active: [1]; [7] 99% | [1]; [8] 99% | [1]; at 50.0 µM 99.7% | [2]; [7] 99% | [2]; [8] 100% | [2]; at 50.0 µM 99.8% | [3]; [7] 94% | [3]; [8] 100% | [3]; at 50.0 µM 99.8% | [4]; [7] 99% | [4]; [8] 99% | [4]; at 50.0 µM 99.3% | [5]; [7] 99% | [5]; [8] 99% | [5]; at 50.0 µM 99.7% | [6]; [7] 98% | [6]; [8] 100% | [6]; at 50.0 µM 99.7%

O=C1C2C3C=CC(C2C(=O)N1CN1CCOCC1)C1C2C(=O)N(CN4CCOCC4)C(=O)C2C31 (configuration not stated)
inactive: [1]; [7] -6% | [1]; [8] -10% | [1]; at 50.0 µM 1.85% | [2]; [7] 11% | [2]; [8] 3% | [2]; at 50.0 µM 10.2% | [3]; [7] -4% | [3]; [8] -25% | [3]; at 50.0 µM -1.35% | [4]; [7] -26% | [4]; [8] -7% | [4]; at 50.0 µM 39% | [5]; [7] 1% | [5]; [8] -9% | [5]; at 50.0 µM -17.8% | [6]; [7] -31% | [6]; [8] -12% | [6]; at 50.0 µM 0.8%

c1ccc(SSc2ccccc2)cc1
active: [3]; at 50.0 µM 77% | [6]; at 50.0 µM 87.7%
inactive: [1]; [7] -6% | [1]; [8] 64% | [1]; at 50.0 µM 47.3% | [2]; [7] -38% | [2]; [8] 18% | [2]; at 50.0 µM 20.7% | [3]; [7] 0% | [3]; [8] 25% | [4]; [7] 1% | [4]; [8] 3% | [4]; at 50.0 µM 18.9% | [5]; [7] 38% | [5]; [8] 20% | [5]; at 50.0 µM 26.7% | [6]; [7] -2% | [6]; [8] 50%

CCOC(=O)C1(C#N)C(c2ccccc2)CC(O)(c2ccc([N+](=O)[O-])cc2)C(C(=O)c2ccc([N+](=O)[O-])cc2)C1c1ccccc1 (configuration not stated)
inactive: [1]; [7] -10% | [1]; [8] -25% | [1]; at 50.0 µM 15.6% | [2]; [7] 5% | [2]; [8] -12% | [2]; at 50.0 µM 14.3% | [3]; [7] -8% | [3]; [8] 0% | [3]; at 50.0 µM -6.4% | [4]; [7] -18% | [4]; [8] -17% | [4]; at 50.0 µM 31.4% | [5]; [7] -13% | [5]; [8] 2% | [5]; at 50.0 µM 6% | [6]; [7] 1% | [6]; [8] -3% | [6]; at 50.0 µM 21.2%

O=P1(NCC2CCCO2)OCC2(CO1)COP(=O)(NCC1CCCO1)OC2 (configuration not stated)
active: [1]; [7] 99% | [1]; [8] 95% | [2]; [7] 100% | [2]; [8] 98% | [2]; at 50.0 µM 99.6% | [3]; [7] 100% | [3]; [8] 98% | [3]; at 50.0 µM 99% | [4]; [7] 99% | [4]; [8] 96% | [4]; at 50.0 µM 98.4% | [5]; [7] 99% | [5]; [8] 97% | [5]; at 50.0 µM 98.5% | [6]; [7] 100% | [6]; [8] 96% | [6]; at 50.0 µM 98.7%
inactive: [1]; at 50.0 µM 47.3%

COc1ccc(Oc2ccc(C(=O)C(CN(C)C)CN(C)C)cc2)cc1
inactive: [1]; [7] -4% | [2]; [7] -13% | [3]; [7] 11% | [4]; [7] -2% | [5]; [7] -3% | [6]; [7] 0%
active: [1]; [8] 96% | [1]; at 50.0 µM 84% | [2]; [8] 97% | [2]; at 50.0 µM 87.8% | [3]; [8] 98% | [3]; at 50.0 µM 85.8% | [4]; [8] 95% | [4]; at 50.0 µM 87.8% | [5]; [8] 96% | [5]; at 50.0 µM 85.6% | [6]; [8] 96% | [6]; at 50.0 µM 86.5%

CSc1cc2c(cc1N)Cc1cc(F)ccc1-2
active: [1]; [8] 73% | [1]; at 50.0 µM 98.3% | [2]; [8] 78% | [2]; at 50.0 µM 98.2% | [3]; [8] 85% | [3]; at 50.0 µM 98.5% | [4]; [8] 93% | [4]; at 50.0 µM 97.2% | [5]; [8] 84% | [5]; at 50.0 µM 98% | [6]; [8] 82% | [6]; at 50.0 µM 98.5%
inactive: [1]; [7] 4% | [2]; [7] -1% | [3]; [7] 0% | [4]; [7] -10% | [5]; [7] -3% | [6]; [7] -2%

CCS(=O)(=O)OC(C)CCl (configuration not stated)
inactive: [1]; [7] -2% | [1]; [8] -3% | [1]; at 50.0 µM -5.65% | [2]; [7] 1% | [2]; [8] 0% | [2]; at 50.0 µM -14.7% | [3]; [7] 0% | [3]; [8] -1% | [3]; at 50.0 µM 11.8% | [4]; [7] -2% | [4]; [8] 2% | [5]; [7] -2% | [5]; [8] -3% | [5]; at 50.0 µM -4.9% | [6]; [7] -2% | [6]; [8] -5% | [6]; at 50.0 µM 49.5%
active: [4]; at 50.0 µM 70.2%

NCCSC1(O)C(=O)c2ccccc2C1=O
active: [1]; [8] 92% | [1]; at 50.0 µM 94.4% | [2]; [8] 72% | [6]; [8] 70% | [6]; at 50.0 µM 75.2%
inactive: [1]; [7] 35% | [2]; [7] 18% | [2]; at 50.0 µM 65.7% | [3]; [7] -4% | [3]; [8] 64% | [3]; at 50.0 µM 56.1% | [4]; [7] -3% | [4]; [8] 46% | [4]; at 50.0 µM 59.3% | [5]; [7] -3% | [5]; [8] 43% | [5]; at 50.0 µM 48.5% | [6]; [7] 0%
